Data from PubChem BioAssay.

experiment: probe aLefty2 binding to arrayed compounds – biochemical, biotinylated probe, 635/667 nm fluorescence, primary screen (AID 1094); conditions: small-molecule microarray, higher = more signal;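 also: score merges spot fluorescence near 667 nm with spot signal-to-noise ratio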

First: COC(=O)[C@@]1(Cc2ccccc2)[C@H]2c3cc(C(=O)N(C)C)n(CCn4cc([N+](=O)[O-])nc4C)c3C[C@H]2CN1C(=O)c1ccccc1
Second: COC(=O)[C@@]1(Cc2ccccc2)[C@H]2c3cc(C(=O)N4CCCC4)n(CCSCCO)c3C[C@H]2CN1C(=O)c1ccccc1
The composite z-score of the first is lower: 0.16 for the first, 0.788 for the second.

Going from `Cc1ccc(N2C(=O)c3ccccc3[C@](C)(C(=O)NCc3ccccc3)[C@@H]2c2ccc(CO)cc2)nc1` to `CN1C(=O)[C@@]2(Cc3ccccc3)N=C(c3ccc(OCCCO)cc3)O[C@H]2c2ccccc21`, the composite z-score rises from 0.0781 to 0.109.

Going from `COC(=O)[C@@]1(Cc2ccc(F)cc2)[C@H]2c3cc(C(=O)N4CCCC4)n(C)c3C[C@H]2CN1C(=O)c1ccccc1` to `COc1ccc([Si](C)(C)[C@@H]2[C@@H](CC(=O)N3Cc4ccccc4C[C@H]3CO)O[C@]3(C(=O)N(Cc4ccc(N5CCC5=O)cc4)c4ccccc43)[C@H]2C)cc1`, the composite z-score falls from 0.744 to -0.0945.

Going from `CC(C)C(=C=CC[C@@H](O)c1cccc(OCCO)c1)C[C@@H](O)c1ccccn1` to `CC(C)C(=C=CC[C@@H](O)c1cccc(OCCO)c1)C[C@@H](O)COCc1ccccc1`, the composite z-score rises from -0.283 to -0.133.

Compared with `O=C(O)[C@H]1C[C@H]2C(=O)N[C@@H](Cc3ccccc3)C(=O)N2[C@H]1c1cccc(OCCO)c1`, `COCCCNC(=O)[C@@]1(Sc2ccc(C)cc2)CC(=O)N(C(C)C)[C@@H]1c1ccc(CO)cc1I` is lower in composite z-score: 0.127 for the first, -0.0225 for the second.

Compound `Cc1ccc([C@H]2C(C(=O)O)=C[C@@H](C(C)(C)C)N2S(=O)(=O)c2ccc(C)cc2)cc1` has a composite z-score of 0.118.
